These molecules were tested on SRPK1. Settings: concentration: 1 μM, replicates: in singlicate; n = 1.
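Also: KINOMEscan kinase panel screen.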

First: COc1cc(Nc2ncc3c(C)nc(-c4cc5ccccc5[nH]4)n3n2)cc(OC)c1OC [GW869516]
Second: COc1cc(Nc2nccc(-c3c(-c4cccc(NC(=O)c5c(F)cccc5F)c4)nn4ccccc34)n2)cc(OC)c1OC [GSK323521]
The “%Inh” value of the first is higher: 9% for the first, 0% for the second.

First: COCCOCCOc1cc2ncc3c4ccc(C#N)cc4[nH]c3c2cc1OC
Second: COc1cc(Nc2nccc(-c3c(-c4cccc(NC(=O)c5c(F)cccc5F)c4)nn4ncccc34)n2)cc(OC)c1OC [GSK327238]
The “%Inh” value of the first is higher: 50% for the first, 38% for the second.

Compared with `O=C(O)C(F)(F)F.O=C(O)C(F)(F)F.O=c1[nH]ccc2nc(N[C@@H]3CCCNC3)nc(Nc3ccc(S(=O)(=O)N4CCOCC4)cc3)c12` [GSK2177277], `Cc1cccc(Nc2nc(N[C@H]3CCNC3)ncc2C(N)=O)c1.Cl` [GSK2197149] is lower in “%Inh” value: 100% for the first, 72% for the second.

Compared with `O=C(Nc1n[nH]c2cc(-c3ccoc3)ccc12)C1CC1` [SB-738481], `Fc1ccc(-c2ncn(C3CCNCC3)c2-c2ccnc(Oc3ccc(-c4ccccc4)cc3)n2)cc1` [SB-245391] is lower in “%Inh” value: 48% for the first, 5% for the second.

Compared with `O=C(Nc1cccc(-c2nn3ccccc3c2-c2ccnc(Nc3cccc(C(F)(F)F)c3)n2)c1)c1c(F)cccc1F` [GSK292658], `O=C(Nc1cccc(-c2nn3ccccc3c2-c2ccnc(Nc3cccc(F)c3)n2)c1)c1c(F)ccc(F)c1Cl` [GSK357952] is higher in “%Inh” value: 12% for the first, 45% for the second.

With `COC(=O)Nc1nc2ccc(Oc3ccc(NC(=O)Nc4cc(C(F)(F)F)ccc4F)cc3)cc2n1C.Cl` [GW692089] the “%Inh” value was 26%.

Each molecule was assayed on SRPK2. Settings: concentration: 1 μM, replicates: in singlicate; n = 1.

Going from `CCn1c(-c2nonc2N)nc2c(C#CC(C)(C)O)nc(OC[C@H](N)c3ccccc3)cc21` [GSK943949] to `COc1cc(Nc2ncc3c(C)nc(-c4cc5ccccc5[nH]4)n3n2)cc(OC)c1OC` [GW869516], the “%Inh” value rises from 0% to 6%.

First: Cc1cccc(NC(=O)Nc2ccc(Oc3ncnc4ccn(C)c34)cc2)c1
Second: COC(=O)Nc1nc2ccc(Oc3ccc(NC(=O)Nc4cc(C(F)(F)F)ccc4F)cc3)cc2n1C.Cl [GW692089]
The “%Inh” value of the first is lower: 0% for the first, 57% for the second.

First: O=C(Nc1cccc(Oc2ccc3nc(NC(=O)C4CC4)cn3n2)c1)c1ccccc1C(F)(F)F
Second: COc1cccc(C(=O)Nc2cccc(Oc3ccc4nc(NC(=O)C5CC5)cn4n3)c2)c1
The “%Inh” value of the first is lower: 14% for the first, 29% for the second.

First: O=C(Nc1ccccc1F)NC1CCN(c2ccnc(Nc3ccc(F)cc3)n2)CC1 [GSK1379800]
Second: COc1cccc(NC(=O)NC2CCN(c3ccnc(Nc4cc(OC)c(OC)c(OC)c4)n3)C2)c1 (stereo not drawn) [GSK1379763]
The “%Inh” value of the first is higher: 25% for the first, 0% for the second.

Compared with `NCCCC(NC(=O)c1cc(Br)c(-c2ccnc3[nH]ccc23)s1)c1ccccc1.O=C(O)C(F)(F)F.O=C(O)C(F)(F)F` (stereo not drawn) [GSK1287544], `O=C(O)C(F)(F)F.O=C(O)C(F)(F)F.O=c1[nH]ccc2nc(N[C@@H]3CCCNC3)nc(Nc3ccc(S(=O)(=O)N4CCOCC4)cc3)c12` [GSK2177277] is higher in “%Inh” value: 12% for the first, 65% for the second.

Going from `COC(=O)Nc1nc2cc(Oc3ccc(NC(=O)Nc4cc(C(F)(F)F)ccc4F)cn3)ccc2[nH]1.Cl.Cl` [GW681170] to `O=C(Nc1cccc(-c2nn3ccccc3c2-c2ccnc(Nc3cccc(C(F)(F)F)c3)n2)c1)c1c(F)cccc1F` [GSK292658], the “%Inh” value falls from 8% to 0%.

Compared with `Cc1ccc(C(=O)Nc2ccc(Nc3ccnc4cc(-c5nccs5)ccc34)cc2O)cc1.Cl` [GW494702], `Cl.c1ccc(-c2ccc3c(Nc4ccc5[nH]ncc5c4)ccnc3c2)nc1` [GW440137] is lower in “%Inh” value: 31% for the first, 0% for the second.

`CCc1ccc(-c2ccc3c(c2)-c2c(cnn2C)S(=O)(=O)N3C)cc1` and `Nc1ncc(-c2cccnc2)c2scc(-c3ccc4c(c3)CCN4C(=O)Cc3ccccc3)c12` [GSK683281] are the same in “%Inh” value: 0% for the first, 0% for the second.

`CN(C)S(=O)(=O)c1cc(-c2ccc3nccc(-c4cccc(S(N)(=O)=O)c4)c3c2)cnc1N` [GSK1669921] and `C[C@@H](Oc1cc(-n2cnc3cc(-c4ccnc(NCCS(C)(=O)=O)c4)ccc32)sc1C(N)=O)c1ccccc1Cl` [GSK907232] are the same in “%Inh” value: 0% for the first, 0% for the second.

`O=c1[nH]cc(-c2ccc(N3CCOCC3)cc2)c2sc(-c3cn[nH]c3)cc12` [GSK2276055] and `CC(C)c1nc(-c2cccc(NS(=O)(=O)c3c(F)cccc3F)c2F)c(-c2ccnc(Nc3ccc(N4CCOCC4)nc3)n2)s1` [GSK2008607] are the same in “%Inh” value: 0% for the first, 0% for the second.

`COc1cc(Nc2nccc(N3CCC(NC(=O)Nc4cccc(C(C)=O)c4)C3)n2)cc(OC)c1OC` (stereo not drawn) [GSK1379753] and `COc1cc(Nc2nccc(N3CCC(NC(=O)c4cc5ccccc5s4)C3)n2)cc(OC)c1OC` (stereo not drawn) [GSK1379760] are the same in “%Inh” value: 0% for the first, 0% for the second.

`CN1CCN(CCCNc2nccc(-c3c(-c4ccc(F)cc4)nn4cc(C(F)(F)F)ccc34)n2)CC1` [GW621581] and `Cc1ccc(F)c(C(=O)Nc2cccc(-c3nn4ccccc4c3-c3ccnc(Nc4cccc(F)c4)n3)c2)c1F` [GSK361061] are the same in “%Inh” value: 0% for the first, 0% for the second.

First: c1ccc(-c2cnc3nccnn23)cc1 [AH20685]
Second: Nc1n[nH]c2cnc(-c3ccccc3)cc12 [SB-642124]
The “%Inh” value of the first is lower: 0% for the first, 3% for the second.

`Cc1ccc(C(=O)N2CC[C@@H](O)C2)cc1-n1c(C)cc(OCc2ccc(F)cc2F)c(Br)c1=O` and `Oc1cc(Nc2ccnc3cc(I)ccc23)ccc1F` [GW552771] are the same in “%Inh” value: 0% for the first, 0% for the second.

Going from `C[C@@H]1CC[C@@H](C(=O)Nc2ccccc2)CN1c1cc(-c2ccc3c(N)n[nH]c3c2)nc(N)n1` [GSK2286062] to `O=C(Nc1n[nH]c2cc(-c3ccoc3)ccc12)C1CC1` [SB-738481], the “%Inh” value falls from 33% to 0%.

`O=C(Nc1cccc(-c2nn3ncccc3c2-c2ccnc(Nc3ccccc3)n2)c1)c1c(F)cccc1F` [GSK198271] and `COc1cc(Nc2nccc(-c3c(-c4cccc(NC(=O)c5c(F)cccc5F)c4)nn4ncccc34)n2)cc(OC)c1OC` [GSK327238] are the same in “%Inh” value: 0% for the first, 0% for the second.

Going from `COCCOCCOc1cc2ncc3c4ccc(C#N)cc4[nH]c3c2cc1OC` to `COc1cc(Nc2nccc(-c3c(-c4cccc(NC(=O)c5c(F)cccc5F)c4)nn4ccccc34)n2)cc(OC)c1OC` [GSK323521], the “%Inh” value falls from 24% to 21%.

`Cc1cccc(Nc2nc(N[C@H]3CCNC3)ncc2C(N)=O)c1.Cl` [GSK2197149] and `O=C(Nc1cccc(-c2nn3ccccc3c2-c2ccnc(Nc3cccc(F)c3)n2)c1)c1c(F)ccc(F)c1Cl` [GSK357952] are the same in “%Inh” value: 0% for the first, 0% for the second.

`Fc1ccc(-c2ncn(C3CCNCC3)c2-c2ccnc(Oc3ccc(-c4ccccc4)cc3)n2)cc1` [SB-245391] was tested, and the “%Inh” value was 0%.
